The results in this text go back to PubChem BioAssay (NCATS).

A short description of assay [1]: AP1 Signaling Pathway (AID 357; active = well fitted curve in either direction with a large enough effect, not every such curve was filed as active;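 also: ME-180 reporter cells stimulated with EGF at its EC50 level; % is scaled to controls: 0 for no effect and ±100 for the full control effect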). Put shortly: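 Modulation of EGF-driven AP-1 transcription was assessed with a beta-lactamase reporter in ME-180 cells. Compound and EC50 EGF were co-incubated 5 hours at 37 °C before 2.5-hour CCF4 loading at room temperature and dual-emission reading.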
Assay [2] can be described thus: NFAT Signaling Pathway (AID 444; active = well fitted curve in either direction with a large enough effect, not every such curve was filed as active;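 also: carbachol stimulus at about its EC50 of 1 µM final; % is scaled to controls: 0 for no effect and ±100 for the full control effect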). The note with it: Jurkat NFAT-bla M1, carbachol, beta-lactamase ratio, 5 h; at 17.2 µM (top of the series) unless noted. An outline of the steps:
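Jurkat cells with NFAT-driven β-lactamase reporter and co-expressed M1 receptor, stimulated with carbachol (final 1 uM, ~EC50), compound titration, 5 h at 37 °C. CCF4 loaded 1 h at RT; 460/530 nm ratio gave %activity and AC50.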

Assay [3] in a line: Stat Signaling Pathway (AID 446; active = well fitted curve in either direction with a large enough effect, not every such curve was filed as active;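 also: ME-180 cervical cancer cells given 40 pM IL-6 alongside compound; SIE-controlled beta-lactamase reporter measured as 460/530 nm FRET emission ratio; % is scaled to controls: 0 for no effect and ±100 for the full control effect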). An outline of the steps:
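Overnight-plated ME-180 cells bearing a STAT Inducible Element beta-lactamase reporter; 5 h co-exposure to compound and 40 pM IL-6; values normalized to 300 pM IL-6 and 125 nM JAK inhibitor controls.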

In assay [4] the target is Glucocorticoid receptor (Homo sapiens) (UniProt P04150). As to the kind of experiment: GR-GFP Redistribution (AID 450;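 active = compounds whose dose series gives a full or clear partial fitted curve of increased nuclear translocation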; also: potency is read from the fitted curve at half-maximal effect). The settings on record: U2OS GR-GFP nuclear translocation, laser cytometry, 2 h.
For assay [5] the target is unchanged. Nature of the assay: GR-EFC Redistribution (AID 451; calls by dose curve; also: potency is read from the fitted curve at half-maximal effect). The note with it: CHO-K1 GR-EFC translocation, beta-gal luminescence, 2 h. An outline of the steps: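 CHO-K1 cells expressing nuclear EA and GR-ED fragments of b-gal; compounds titrated up to 46 uM final, 2 h at 37 C. GR nuclear translocation read as complemented b-gal luminescence after 1 h RT detection.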

For assay [6], the target named is Mitogen-activated protein kinase 10 (Mus musculus) (UniProt Q61831). Nature of the assay: JNK3 AlphaScreen Assay (AID 530; active = well fitted curve in either direction with a large enough effect, not every such curve was filed as active;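 also: kinase came from lysate of stimulated human HepG2 cells; signal reports phosphorylation of biotinylated GST-cJun 1-79 at Ser73 with 10 µM ATP; % is scaled to controls: 0 for no effect and ±100 for the full control effect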). Put shortly:
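Activity was read by AlphaScreen after JNK3-containing HepG2 lysate (cytokine pre-activated) phosphorylated biotinylated GST-cJun with 10 uM ATP at room temperature. Phospho-Ser73 cJun antibody with Protein-A acceptor beads provided detection.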

The target in assay [7] is 3',5'-cyclic-AMP phosphodiesterase 4B (Homo sapiens) (UniProt Q07343). As to the kind of experiment: qHTS Assay for Inhibitors of PDE-IV (AID 607; active = well fitted activation curve with a large enough effect in the main read-out, with a control signal flat, not every such curve was filed as active; also: % of control where 0% means no effect). Put shortly: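 Live HEK293 cells with a modified cyclic nucleotide-gated (CNG) channel report intracellular cAMP via membrane-potential dye fluorescence (ex 535/em 590 nm). Endogenous PDE-IV was targeted. Compounds were tested at up to 22.9 uM final; RO 20-1724 100 uM served as control.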
For orientation: qHTS replaces the single test concentration by a dilution series.

A short description of assay [8]: qHTS Assay for Lipid Storage Modulators (AID 1519; calls by dose curve). The note with it: Drosophila S3 cells, BODIPY lipid droplet/cell ratio, laser cytometry, cells loaded with oleic acid; for activity change, negative = inhibition: at 25.7 µM (top of the series). An outline of the steps: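 Cells seeded at 5,000 per well were treated with compounds over a concentration series and loaded with oleic acid (400 uM, as added). Lipid droplet fluorescence (488 nm excitation, 500-530 nm channel) was read by laser-scanning cytometry and normalized to 20 uM Triacsin C.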

The target of assay [9] is ATP-dependent 6-phosphofructokinase (Trypanosoma brucei brucei) (UniProt O15648). Nature of the assay: qHTS Assay to Find Inhibitors of T. brucei phosphofructokinase: hit validation (AID 492961). An outline of the steps:
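Compounds titrated; %activity normalized to 0x and 1x enzyme controls, curve-fitted. Readout: ADP-Glo luminescence after 45 min room-temperature reaction of 1.25 nM PFK, 0.1 mM ATP, 0.5 mM F6P, pH 8.0.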

For assay [10], the target named is Ubiquitin carboxyl-terminal hydrolase 1 (Homo sapiens) (UniProt O94782). As to the kind of experiment: Inhibitors of USP1/UAF1: Pilot qHTS (AID 504865).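 Also: rhodamine fluorescence freed from ubiquitin-rhodamine substrate followed over time; top concentration of the series differs between compounds; % is scaled to controls: 0 for no effect and ±100 for the full control effect; nearly all actives have a fitted effect of over 35% in size.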 An outline of the steps: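 USP1/UAF1 complex at 1 nM preincubated 15 min at room temperature with compound, then Ub-Rho substrate added at 150 nM final. Fluorescence (480/540 nm) read kinetically in 50 mM HEPES pH 7.8, 0.5 mM EDTA, 1 mM TCEP, 0.1 mg/ml BSA, 0.01% Tween-20.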

For assay [11], the target named is Luciferin 4-monooxygenase (Photinus pyralis) (UniProt P08659). Nature of the assay: Biochemical firefly luciferase enzyme assay for NPC (AID 624030).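 Also: purified P. pyralis luciferase at 10 nM with luciferin and ATP substrate; 0% = DMSO and -100% = full luciferase inhibition by PTC124 control; nearly all actives have a fitted effect of over 70% in size.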 Put shortly: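 Purified P. pyralis luciferase at 10 nM in 50 mM Tris Acetate (final), luminescence read within 5 minutes of enzyme addition to compounds. Activity normalised to PTC124 versus DMSO; concentration-response curves classed by r2, magnitude and activity.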

Assay [12] can be described thus: qHTS profiling for inhibitors of Plasmodium falciparum proliferation (AID 504749).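 Also: 0% = DMSO vehicle and full inhibition = artemisinin control; nearly all actives have a fitted effect of over 60% in size.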 The settings on record: P. falciparum in erythrocytes, SYBR Green DNA, 72 h, at 12.8 µM (top of the series). An outline of the steps:
(§1)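 Each compound contacts P. falciparum-infected red blood cells for 72 h at 37 C; lysis buffer (Tris, EDTA, saponin, Triton X, SYBR Green I) is added and fluorescence measured next morning; values normalized to controls.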

In another assay the test system is C2A. Described as above. The settings on record: P. falciparum in erythrocytes, SYBR Green DNA, 72 h; series mostly up to 12.8 µM. Put shortly: as §1
A further assay relates to CP191. The description is as above. The note with it: P. falciparum in erythrocytes, SYBR Green DNA, 72 h; series mostly up to 12.8 µM. An outline of the steps: as §1
The subject of a further assay is CP238. The description is as above. The settings on record: P. falciparum in erythrocytes, SYBR Green DNA, 72 h; series mostly up to 12.8 µM. An outline of the steps:
as §1

The subject of another assay is CP256. The assay is described as above. The note with it: P. falciparum in erythrocytes, SYBR Green DNA, 72 h; series mostly up to 12.8 µM. An outline of the steps: as §1
In another assay the test system is FAB9. The description is as above. The settings on record: P. falciparum in erythrocytes, SYBR Green DNA, 72 h; series mostly up to 12.8 µM. An outline of the steps: as §1
The subject of the next assay is JCK. The description is as above. The settings on record: P. falciparum in erythrocytes, SYBR Green DNA, 72 h; series mostly up to 12.8 µM. An outline of the steps: as §1
In a further assay the test system is SC27B. The assay is described as above. The note with it: P. falciparum in erythrocytes, SYBR Green DNA, 72 h; series mostly up to 12.8 µM. An outline of the steps: as §1
Assay [13] deals with Cytochrome P450 1A2 (Homo sapiens) (UniProt P05177). As to the kind of experiment: p450-cyp1a2 (AID 410; calls by dose curve; also: potency is read from the fitted curve at half-maximal effect). An outline of the steps: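 Luminescent demethylation readout: Luciferin-ME (100uM, equal to Km) turned over by 20nM CYP1A2 for 60 min at room temperature after NADPH regeneration addition, following 10 min compound preincubation. Normalization used 57 uM furafylline as full inhibition.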

Where [14] appears, read: measured here: cell count channel max response.
[15] abbreviates: measured here: lipid channel max response.

Results filed as inconclusive are left out. Active and inactive are the calls of the source. Unless noted, calls follow the shape of the dose curve; as a rule, active = well fitted curve in the direction sought with a large enough effect; inconclusive = small, poorly fitted or top-dose-only effect, or another doubt; inactive = no such curve, though single readings can be large; an effect the other way counts as inactive or inconclusive. Bounds are passed on as bounds.

Ubiquitin carboxyl-terminal hydrolase 1 (Homo sapiens), sequence (O94782 whole entry, looked up): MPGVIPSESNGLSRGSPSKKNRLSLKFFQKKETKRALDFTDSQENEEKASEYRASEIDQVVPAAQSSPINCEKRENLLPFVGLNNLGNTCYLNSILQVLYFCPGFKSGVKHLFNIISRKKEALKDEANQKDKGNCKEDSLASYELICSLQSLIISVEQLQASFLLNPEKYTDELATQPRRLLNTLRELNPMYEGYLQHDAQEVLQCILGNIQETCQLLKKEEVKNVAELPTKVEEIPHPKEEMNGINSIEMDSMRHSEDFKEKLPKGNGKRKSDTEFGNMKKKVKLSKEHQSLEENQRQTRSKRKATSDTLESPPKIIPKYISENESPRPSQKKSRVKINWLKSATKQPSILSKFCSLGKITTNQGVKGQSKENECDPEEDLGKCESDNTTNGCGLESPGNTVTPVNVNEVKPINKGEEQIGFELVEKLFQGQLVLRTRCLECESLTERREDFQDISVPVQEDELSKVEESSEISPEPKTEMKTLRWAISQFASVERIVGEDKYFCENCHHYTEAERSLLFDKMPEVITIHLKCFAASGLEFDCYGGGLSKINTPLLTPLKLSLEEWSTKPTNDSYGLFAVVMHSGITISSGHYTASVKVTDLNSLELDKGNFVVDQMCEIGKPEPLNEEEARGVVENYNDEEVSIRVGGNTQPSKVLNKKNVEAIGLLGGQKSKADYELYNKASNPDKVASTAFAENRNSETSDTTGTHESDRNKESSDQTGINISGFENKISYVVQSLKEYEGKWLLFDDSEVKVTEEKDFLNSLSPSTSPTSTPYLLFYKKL
Glucocorticoid receptor (Homo sapiens), sequence (P04150 whole entry, looked up, the tested form may be a part): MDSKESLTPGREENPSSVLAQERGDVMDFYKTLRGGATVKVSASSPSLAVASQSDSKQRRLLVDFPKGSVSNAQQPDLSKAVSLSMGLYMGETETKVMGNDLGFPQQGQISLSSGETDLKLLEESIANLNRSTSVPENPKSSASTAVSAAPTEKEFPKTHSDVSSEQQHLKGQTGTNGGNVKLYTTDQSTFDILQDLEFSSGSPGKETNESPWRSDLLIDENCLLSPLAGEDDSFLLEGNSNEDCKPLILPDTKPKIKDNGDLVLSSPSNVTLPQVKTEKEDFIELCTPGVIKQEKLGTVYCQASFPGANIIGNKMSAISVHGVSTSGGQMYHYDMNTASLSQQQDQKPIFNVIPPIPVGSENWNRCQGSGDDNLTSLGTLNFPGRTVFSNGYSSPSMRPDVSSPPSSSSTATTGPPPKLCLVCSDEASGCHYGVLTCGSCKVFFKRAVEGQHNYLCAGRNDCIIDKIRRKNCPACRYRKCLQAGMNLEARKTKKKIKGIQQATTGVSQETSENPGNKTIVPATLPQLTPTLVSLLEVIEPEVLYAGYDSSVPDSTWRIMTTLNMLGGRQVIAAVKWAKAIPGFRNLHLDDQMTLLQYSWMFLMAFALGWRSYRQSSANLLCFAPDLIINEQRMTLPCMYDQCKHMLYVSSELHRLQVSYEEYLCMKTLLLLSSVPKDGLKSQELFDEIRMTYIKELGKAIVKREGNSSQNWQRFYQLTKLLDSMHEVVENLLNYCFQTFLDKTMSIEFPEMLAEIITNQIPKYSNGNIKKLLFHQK
ATP-dependent 6-phosphofructokinase (Trypanosoma brucei brucei), sequence (O15648 whole entry, looked up): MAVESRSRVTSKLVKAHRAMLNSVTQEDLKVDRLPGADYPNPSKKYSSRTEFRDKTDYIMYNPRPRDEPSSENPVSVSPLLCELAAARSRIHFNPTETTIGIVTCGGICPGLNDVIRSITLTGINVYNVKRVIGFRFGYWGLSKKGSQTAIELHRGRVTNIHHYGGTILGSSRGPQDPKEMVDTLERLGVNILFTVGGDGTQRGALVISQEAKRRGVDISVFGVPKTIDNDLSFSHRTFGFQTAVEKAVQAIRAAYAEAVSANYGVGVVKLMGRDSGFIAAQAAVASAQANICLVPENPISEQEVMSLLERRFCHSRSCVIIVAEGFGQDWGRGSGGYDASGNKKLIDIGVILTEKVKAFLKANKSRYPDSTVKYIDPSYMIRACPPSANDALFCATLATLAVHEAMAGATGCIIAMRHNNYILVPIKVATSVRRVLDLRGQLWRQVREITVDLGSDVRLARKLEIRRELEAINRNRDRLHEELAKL
Luciferin 4-monooxygenase (Photinus pyralis), sequence (P08659 whole entry, looked up): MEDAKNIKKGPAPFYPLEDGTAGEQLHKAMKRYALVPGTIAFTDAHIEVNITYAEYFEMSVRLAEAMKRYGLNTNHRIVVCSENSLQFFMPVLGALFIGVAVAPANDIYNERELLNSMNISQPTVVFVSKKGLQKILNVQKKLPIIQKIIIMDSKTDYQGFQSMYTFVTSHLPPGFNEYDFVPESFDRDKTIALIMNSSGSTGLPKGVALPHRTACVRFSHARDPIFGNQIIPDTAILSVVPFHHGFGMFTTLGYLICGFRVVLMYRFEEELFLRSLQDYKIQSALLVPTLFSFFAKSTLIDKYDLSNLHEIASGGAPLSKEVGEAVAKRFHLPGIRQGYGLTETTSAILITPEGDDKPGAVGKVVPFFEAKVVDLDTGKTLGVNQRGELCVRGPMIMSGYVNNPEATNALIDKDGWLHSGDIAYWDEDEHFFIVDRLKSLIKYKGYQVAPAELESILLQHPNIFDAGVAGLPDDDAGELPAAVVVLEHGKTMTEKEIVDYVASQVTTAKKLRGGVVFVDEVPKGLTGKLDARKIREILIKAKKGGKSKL
3',5'-cyclic-AMP phosphodiesterase 4B (Homo sapiens), sequence (Q07343 whole entry, looked up): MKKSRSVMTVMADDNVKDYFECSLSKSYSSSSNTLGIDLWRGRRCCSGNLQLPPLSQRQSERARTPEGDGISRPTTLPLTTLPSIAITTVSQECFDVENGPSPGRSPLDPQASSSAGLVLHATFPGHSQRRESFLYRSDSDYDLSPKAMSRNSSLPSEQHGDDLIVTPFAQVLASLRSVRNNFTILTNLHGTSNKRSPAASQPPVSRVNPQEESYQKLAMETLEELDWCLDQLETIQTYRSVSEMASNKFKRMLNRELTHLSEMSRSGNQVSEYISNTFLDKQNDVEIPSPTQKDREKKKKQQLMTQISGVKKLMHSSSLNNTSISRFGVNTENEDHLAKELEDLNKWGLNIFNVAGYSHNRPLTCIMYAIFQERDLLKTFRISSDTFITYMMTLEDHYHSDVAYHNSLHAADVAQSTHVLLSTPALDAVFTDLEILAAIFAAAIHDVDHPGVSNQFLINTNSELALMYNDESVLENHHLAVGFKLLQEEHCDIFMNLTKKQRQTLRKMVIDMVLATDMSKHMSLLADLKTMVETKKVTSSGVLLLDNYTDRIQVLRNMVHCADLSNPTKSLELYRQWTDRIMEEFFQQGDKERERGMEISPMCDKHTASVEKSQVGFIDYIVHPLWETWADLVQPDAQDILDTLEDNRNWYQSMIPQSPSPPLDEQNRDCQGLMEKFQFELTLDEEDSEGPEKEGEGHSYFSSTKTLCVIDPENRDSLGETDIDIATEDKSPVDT
Cytochrome P450 1A2 (Homo sapiens), sequence (P05177 whole entry, looked up): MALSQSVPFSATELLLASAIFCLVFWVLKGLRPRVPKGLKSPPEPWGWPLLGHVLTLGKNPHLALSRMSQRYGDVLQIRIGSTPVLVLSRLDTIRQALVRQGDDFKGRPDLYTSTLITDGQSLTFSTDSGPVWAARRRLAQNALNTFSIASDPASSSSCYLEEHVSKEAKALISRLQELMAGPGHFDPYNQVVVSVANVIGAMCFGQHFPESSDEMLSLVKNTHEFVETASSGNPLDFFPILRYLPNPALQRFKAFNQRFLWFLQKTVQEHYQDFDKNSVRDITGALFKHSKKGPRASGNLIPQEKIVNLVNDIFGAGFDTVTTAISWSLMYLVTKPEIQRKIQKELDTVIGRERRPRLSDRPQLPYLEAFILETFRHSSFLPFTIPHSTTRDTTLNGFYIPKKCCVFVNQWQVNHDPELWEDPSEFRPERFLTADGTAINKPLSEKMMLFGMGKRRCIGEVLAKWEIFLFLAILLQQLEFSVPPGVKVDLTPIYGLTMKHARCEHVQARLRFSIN

With `CC(=C(CCOP(=O)(O)O)SC(=O)c1ccccc1)N(C=O)Cc1cnc(C)nc1N`, the call in assay [1], in assay [3], in assay [7] and in [9] was inactive. Besides, the activity change, negative = inhibition was 2.39% (inactive) in assay [2] and 0.981% (inactive) in [8]. Also, the Potency in assay [4] and in assay [5] was > 20.6 µM (inactive) throughout. The Potency entry (in assay [6]; in assay [10]; in [11]; in the assay on C2A; in the assay with CP191; in the assay on CP238) was “inactive” throughout. Besides, the Potency entry in the assay with CP256, in the assay on FAB9, with JCK and in the assay on SC27B was “inactive” throughout. In addition, the values for the max response in assay [8] (setting [14]) and in assay [8] (setting [15]) were -3.81% and -2.64%, respectively. The results for the activity, negative = inhibition in assay [12] (parasite line A) and in assay [12] (parasite line B) were -4.37% (inactive) and 20.3% (inactive), respectively.

On to `O=C1CN(/N=C\c2ccc([N+](=O)[O-])o2)C(=O)N1`, for which the outcome in [1], in assay [3] and in assay [7] was inactive. Moreover, the activity change, negative = inhibition is -2.23% (inactive) in assay [2] and 1.21% (inactive) in assay [8]. Moreover, the Potency in [4] and in [5] was > 20.6 µM (inactive) throughout. For the same molecule, the Potency entry in assay [6] and in assay [10] was “inactive” throughout. Moreover, the max response stood at 3.28% in [8] (setting [14]) and 0.924% in assay [8] (setting [15]).

Consider `C[C@@H]1C[C@H](OC(=O)c2ccccc2O)CC(C)(C)C1`, for which the outcome in [1] and in [7] was inactive. In addition, the Potency was 12.6 µM (active) in assay [13] and > 20.6 µM (inactive) in assay [4]. The Potency result in assay [6] and in assay [10] was “inactive” in each case. Moreover, the activity change, negative = inhibition in assay [8] is -2.75% (inactive). Also, the max response in assay [8] (setting [14]) is -8.27%; in assay [8] (setting [15]) it was -10.7%.

Take `N[C@H](Cc1cc(I)c(Oc2cc(I)c(O)c(I)c2)c(I)c1)C(=O)O`: the call in [1], in assay [3] and in [7] was inactive. Moreover, the figures for the activity change, negative = inhibition in [2] and in assay [8] were -8.92% (inactive) and 1.16% (inactive), respectively. Also, the Potency in assay [4] and in assay [5] was > 20.6 µM (inactive) each time. Moreover, the Potency entry in assay [6] and in assay [10] was “inactive” in each case. Moreover, the max response stood at 20.1% in assay [8] (setting [14]) and 21% in assay [8] (setting [15]).

Regarding `CC(C)NC[C@H]1CCc2cc(CO)c([N+](=O)[O-])cc2N1`, the call in [1], in assay [3], in [7] and in assay [9] was inactive. Also, the Potency was 10 µM (active) in assay [13] and > 20.6 µM (inactive) in assay [5]. In addition, in [8], the activity change, negative = inhibition is -3.1% (inactive). The max response in assay [8] (setting [14]) is -10%; in [8] (setting [15]), -14.1%. Besides, the Potency result (in [10]; in assay [11]; in the assay with C2A; with CP191; with CP238; in the assay on CP256) was “inactive” each time. Also, the Potency entry in the assay with FAB9, with JCK and in the assay with SC27B was “inactive” in each case. Moreover, the results for the activity, negative = inhibition in assay [12] (parasite line A) and in assay [12] (parasite line B) were 7.96% (inactive) and 12.7% (inactive), respectively.

On to `CCN[C@@H]1CN(CCCOC)S(=O)(=O)c2sc(S(N)(=O)=O)cc21`, for which the molecule was called inactive in assay [1], in assay [3], in assay [7] and in assay [9]. Moreover, the activity change, negative = inhibition in assay [2] was -3.14% (inactive); in assay [8], 1.92% (inactive). Also, the Potency in assay [4] and in assay [5] was > 20.6 µM (inactive) in each case. Moreover, the max response was -3.42% in [8] (setting [14]) and -8.18% in assay [8] (setting [15]). The Potency result (in assay [10]; in assay [11]; in the assay on C2A; in the assay with CP191; in the assay with CP238; in the assay with CP256) was “inactive” throughout. Besides, the Potency result in the assay with FAB9, with JCK and with SC27B was “inactive” in each case. Moreover, the activity, negative = inhibition in [12] (parasite line A) was -7.28% (inactive); in assay [12] (parasite line B) it was 4.88% (inactive).
